Sampled rows, rich in hits. Any-hit rate of the full collection: about 1.4%.
Sa RN4220 lethal – growth inhibition of S. aureus RN4220, primary screen, OD600; 16 h; inhibition, % (test concentration not listed); 0.33% of 330,000 active; in the data active = inhibition above about 85%;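 also: plate controls were untreated cells for no effect and reference antibiotic for full effect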
VHR inh abs – VHR1 phosphatase inhibitors, primary screen, biochemical, absorbance, uHTS; Dual specificity protein phosphatase 3 (Homo sapiens), P51452; recombinant VHR phosphatase, pNPP absorbance; inhibition, % at 13.3 µM; 0.52% of 290,000 active; AID 1654, 2009; in the data active = inhibition above about 50%
Target sequence (P51452 whole entry, looked up): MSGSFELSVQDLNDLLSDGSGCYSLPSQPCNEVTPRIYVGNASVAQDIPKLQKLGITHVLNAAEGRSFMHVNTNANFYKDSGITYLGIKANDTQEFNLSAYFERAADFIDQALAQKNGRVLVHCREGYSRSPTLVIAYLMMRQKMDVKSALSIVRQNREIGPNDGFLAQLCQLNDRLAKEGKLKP
PrPC TRFRET – inhibitors of human cell surface prion protein PrPC, primary screen, cell-based, TR-FRET | TR-FRET read-out | Major prion protein (Homo sapiens), P04156 | 0.43% of 370,000 active | AID 720596, 2013 | inhibition, % at 13.8 µM; in the data active = inhibition above about 24%; also: 0% = median of the test wells and 100% = reference compound wells
BJeLR lethal – MLPCN primary cell-based screen for lethality selective to Ras in HRASV12 cells; BJeLR (HRASV12) viability, CellTiter-Glo ATP luminescence, 48 h; inhibition, % (test concentration not listed); 0.17% of 300,000 active; AID 1554, 2009; in the data active = inhibition above about 50%
3CLpro inhibitor – SARS-CoV 3CLpro protease inhibitors, primary screen, biochemical, quenched FRET; recombinant SARS-CoV 3CLpro, quenched FRET peptide cleavage; inhibition, % at 6 µM; 0.14% of 290,000 active; AID 1706, 2009; in the data active = inhibition above about 12%
Sa ugtP lethal – growth inhibition of ugtP-null S. aureus, primary screen, RN4220 ugtP deletion, OD600. 0.54% of 330,000 active. growth inhibition, % (no concentration beside the values). 16 h. AID 1259309, 2017; in the data active = growth inhibition above about 68%;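 also: plate controls were untreated wells for no effect and antibiotic for full effect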
Numbers without * were called inactive.

What do the screens show for `COc1cc(NC(=O)c2cccs2)c(OC)cc1NC(=O)CCC(=O)Nc1ccc2ncccc2c1`?
Sa RN4220 lethal: 10.5; VHR inh abs: 34.4; PrPC TRFRET: -1.2; BJeLR lethal: 57.7*; 3CLpro inhibitor: -0.5; Sa ugtP lethal: -0.2

How did CC(=O)n1cc(C2C=C(C(=O)N3CCN(Cc4ccccc4)CC3)OC(OCc3ccc(CO)cc3)C2)c2ccccc21 (centres undefined) do in these assays?
Sa RN4220 lethal: -2.3; Sa ugtP lethal: -3.4

How did CC1CCCCC1N(C)C1CCN(C(=O)CNC(=O)/C=C/c2cccc(Cl)c2)CC1 (centres undefined) do in these assays?
Sa RN4220 lethal: 5.8; VHR inh abs: 18.4; PrPC TRFRET: -24.4; BJeLR lethal: 90.1*; 3CLpro inhibitor: 5.0; Sa ugtP lethal: 11.6

Results for C[C@]12CCC3c4ccc(OC5OC(C(=O)O)C(O)C(O)C5O)cc4CCC3C1CC(O)C2O (some centres undefined) ?
Sa RN4220 lethal: 3.4; Sa ugtP lethal: 3.9

What do the screens show for `C#CCOCCOCCOCCNc1nc(N2CCOCC2)nc(N2CCN(C(=O)C(CCCCN)n3cc(C(N)CO)nn3)CC2)n1` (centres undefined)?
Sa RN4220 lethal: 7.9; Sa ugtP lethal: -0.4

What do the screens show for `CCOC(=O)c1c(CSC(=N)N)n(-c2ccc(C)cc2)c2cc(Br)c(OC(C)=O)cc12`?
Sa RN4220 lethal: 0.3; VHR inh abs: 41.1; PrPC TRFRET: 10.3; BJeLR lethal: 83.8*; 3CLpro inhibitor: 4.5; Sa ugtP lethal: -25.1

How did Cc1ccc(/C=C/C(=O)c2ccc([N+](=O)[O-])o2)cc1 do in these assays?
PrPC TRFRET: 0.3; BJeLR lethal: 10.9

What do the screens show for `Nc1nnc(-c2cc3c(ccc4ccccc43)oc2=O)s1`?
Sa RN4220 lethal: 11.0; VHR inh abs: 53.7*; 3CLpro inhibitor: -1.3; Sa ugtP lethal: -0.8

How did Cc1ccc(C(=O)Sc2cccccc2=O)cc1 do in these assays?
Sa RN4220 lethal: 34.4; VHR inh abs: 5.2; PrPC TRFRET: 7.5; BJeLR lethal: 103.8*; 3CLpro inhibitor: 9.4; Sa ugtP lethal: 39.8

What do the screens show for `O=C(NCc1ccc2c(c1)OCO2)c1c(Cl)cccc1Cl`?
Sa RN4220 lethal: 3.9; VHR inh abs: 55.5*; PrPC TRFRET: 3.1; BJeLR lethal: -3.2; 3CLpro inhibitor: 0.7; Sa ugtP lethal: 2.9

How did Cc1cccc(OCc2n(CC(=O)OC3CC(C)CCC3C(C)C)c3ccccc3[n+]2C)c1 (centres undefined) do in these assays?
VHR inh abs: 20.4; BJeLR lethal: 11.9; 3CLpro inhibitor: 0.1

What do the screens show for `CO[C@@]1(NC(=O)C2SC(=C(C(N)=O)C(=O)O)S2)C(=O)N2C(C(=O)O)=C(CSc3nnnn3C)CSC21` (some centres undefined)?
Sa RN4220 lethal: 100.4*; Sa ugtP lethal: 100.3*

Results for Cc1cccc(C)c1NC(=S)NC(C)CCc1ccccc1 (centres undefined) ?
Sa RN4220 lethal: -0.4; VHR inh abs: 59.9*; PrPC TRFRET: 7.1; BJeLR lethal: 16.6; 3CLpro inhibitor: 0.2; Sa ugtP lethal: 4.4

Results for O=C(CN1C(=O)SC(=Cc2ccc(O)cc2)C1=O)c1ccccc1 ?
Sa RN4220 lethal: 11.9; Sa ugtP lethal: 10.4

What do the screens show for `Cc1onc(-c2c(Cl)cccc2Cl)c1COC(=O)c1ccc(Cl)cc1`?
Sa RN4220 lethal: 4.9; VHR inh abs: 8.8; PrPC TRFRET: 2.7; BJeLR lethal: 0.9; 3CLpro inhibitor: -1.1; Sa ugtP lethal: 88.6*

Results for CN(C)CCCNC(=O)/C(=C\c1ccc(-c2cccc([N+](=O)[O-])c2)o1)NC(=O)c1ccccc1 ?
Sa RN4220 lethal: 1.0; VHR inh abs: 13.9; PrPC TRFRET: -28.0; BJeLR lethal: -4.0; 3CLpro inhibitor: -2.5; Sa ugtP lethal: 3.6

What do the screens show for `C#CCN(C(=O)c1ccc(OC2CCN(C(=O)CCOC)CC2)cc1)C1CCCCC1`?
Sa RN4220 lethal: 2.7; VHR inh abs: 52.8*; PrPC TRFRET: 6.0; BJeLR lethal: 4.7; 3CLpro inhibitor: -0.4; Sa ugtP lethal: 3.5

What do the screens show for `O=C(O)CN1C(=O)/C(=C\c2cc(Br)ccc2OCc2ccc(Cl)cc2)SC1=S`?
Sa RN4220 lethal: 72.1; VHR inh abs: 57.3*; PrPC TRFRET: 0.9; BJeLR lethal: -4.4; 3CLpro inhibitor: 5.4; Sa ugtP lethal: 83.4

How did CC(=O)Nc1ccc(S(=O)(=O)Nc2cccc3cccnc23)cc1 do in these assays?
Sa RN4220 lethal: 3.1; VHR inh abs: 30.6; PrPC TRFRET: -0.4; BJeLR lethal: -1.0; 3CLpro inhibitor: 2.0; Sa ugtP lethal: 1.9

How did COc1ccc(OCC(=O)Nc2ccc(NC(=O)c3cccs3)c(OC)c2)cc1 do in these assays?
Sa RN4220 lethal: -0.3; VHR inh abs: 14.5; PrPC TRFRET: 0.4; BJeLR lethal: -6.0; 3CLpro inhibitor: 2.8; Sa ugtP lethal: -3.5

What do the screens show for `CC1CN(C(C)CO)C(=O)c2cc(NC(=O)c3ccncc3)ccc2OC1CN(C)S(C)(=O)=O` (centres undefined)?
Sa RN4220 lethal: 7.1; Sa ugtP lethal: 2.7

Results for NC(=O)c1cc2c3ccccc3ccn2c1-c1ccccc1 ?
Sa RN4220 lethal: 7.6; VHR inh abs: 64.4*; PrPC TRFRET: -4.7; BJeLR lethal: 49.2; 3CLpro inhibitor: 2.3; Sa ugtP lethal: 1.7

Results for CSc1cc(-c2ccccc2)n(Cc2ccccc2Cl)c(=O)c1C#N ?
Sa RN4220 lethal: -0.7; VHR inh abs: -1.3; PrPC TRFRET: -6.4; BJeLR lethal: 51.1*; 3CLpro inhibitor: 2.3; Sa ugtP lethal: 15.4

How did Cc1cccc(OCC(=O)NCCNC(=O)c2ccncc2)c1 do in these assays?
Sa RN4220 lethal: 1.5; VHR inh abs: 59.7*; PrPC TRFRET: 1.0; BJeLR lethal: 4.7; 3CLpro inhibitor: -4.3; Sa ugtP lethal: 7.1

What do the screens show for `COc1ccc(NC(=O)N2CCN(S(=O)(=O)c3ccc(F)cc3)CC2)c(OC)c1`?
Sa RN4220 lethal: 2.5; VHR inh abs: 3.6; PrPC TRFRET: 15.6; BJeLR lethal: 4.0; 3CLpro inhibitor: 2.2; Sa ugtP lethal: 7.1

How did CCOC(=O)C(O)(NC(=O)c1cccnc1)C(F)(F)F (centres undefined) do in these assays?
Sa RN4220 lethal: 83.7*; VHR inh abs: 3.6; PrPC TRFRET: -2.6; 3CLpro inhibitor: -7.3; Sa ugtP lethal: 58.4

How did CCOC(=O)C1=C(C)Nc2ccccc2N=C1NC(=O)Cc1ccc(OC)cc1 do in these assays?
Sa RN4220 lethal: 3.7; VHR inh abs: 50.8*; PrPC TRFRET: -3.4; BJeLR lethal: 0.1; 3CLpro inhibitor: -0.9; Sa ugtP lethal: 15.4

What do the screens show for `O=C1NCC(c2ccccc2)N(CCc2cc(C(F)(F)F)cc(C(F)(F)F)c2)C1=O` (centres undefined)?
Sa RN4220 lethal: 3.2; Sa ugtP lethal: -0.3

What do the screens show for `Cc1cc(C(=O)CSc2nncs2)c(C)n1-c1c(C)n(C)n(-c2ccccc2)c1=O`?
Sa RN4220 lethal: 1.6; VHR inh abs: 10.2; PrPC TRFRET: -6.7; BJeLR lethal: -0.6; 3CLpro inhibitor: -1.5; Sa ugtP lethal: -3.5

How did CC(=NN=C(N)SC1CC(=O)N(c2cccc(Cl)c2)C1=O)c1cccs1 (centres undefined) do in these assays?
Sa RN4220 lethal: 64.5; Sa ugtP lethal: 9.2

High-throughput results: PubChem BioAssay, several laboratories
